Laboratory results: PubChem BioAssay
Activity calls are given as the source filed them.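 How the source made its calls, unless noted: active means normalized viability below 100% at a tested concentration; inactive means the rest.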

Experiments:
[1] = drug combination growth inhibition, ovarian cancer – cell-based, oncology-focused library, rucaparib conditional, profiling panel (AID 1508598); settings: patient-derived ovarian cancer cells, CellTiter-Glo viability, 144 h, active compounds read low
[2] = biological target: NAD(+) hydrolase SARM1 (Homo sapiens) (UniProt Q6SZW1); assay: blocking NAD cleavage by SARM1 SAM-TIR – cell lysate, NAD-Glo luminescence (AID 1508614;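 active means compound whose remaining NAD level is above about 45 nM, limit read from the data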;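 further: higher remaining NAD means stronger inhibition of SARM1 NADase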); settings: SAM-TIR HEK293T lysate NADase, at 1 µM, active compounds read high
[3] = at 0.000305 µM, OCI-C5x cells, with rucaparib 10 µM, 100% = cells with rucaparib alone
[4] = at 0.000305 µM, OCI-C5x cells, without rucaparib
[5] = at 0.000305 µM, OCI-P5x cells, with rucaparib 20 µM, 100% = cells with rucaparib alone
[6] = at 0.000305 µM, OCI-P5x cells, without rucaparib
[7] = at 0.00122 µM, OCI-C5x cells, with rucaparib 10 µM, 100% = cells with rucaparib alone
[8] = at 0.00122 µM, OCI-C5x cells, without rucaparib
[9] = at 0.00122 µM, OCI-P5x cells, with rucaparib 20 µM, 100% = cells with rucaparib alone
[10] = at 0.00122 µM, OCI-P5x cells, without rucaparib
[11] = at 0.00488 µM, OCI-C5x cells, with rucaparib 10 µM, 100% = cells with rucaparib alone
[12] = at 0.00488 µM, OCI-C5x cells, without rucaparib
[13] = at 0.00488 µM, OCI-P5x cells, with rucaparib 20 µM, 100% = cells with rucaparib alone
[14] = at 0.00488 µM, OCI-P5x cells, without rucaparib
[15] = at 0.0195 µM, OCI-C5x cells, with rucaparib 10 µM, 100% = cells with rucaparib alone
[16] = at 0.0195 µM, OCI-C5x cells, without rucaparib
[17] = at 0.0195 µM, OCI-P5x cells, with rucaparib 20 µM, 100% = cells with rucaparib alone
[18] = at 0.0195 µM, OCI-P5x cells, without rucaparib
[19] = at 0.0781 µM, OCI-C5x cells, with rucaparib 10 µM, 100% = cells with rucaparib alone
[20] = at 0.0781 µM, OCI-C5x cells, without rucaparib
[21] = at 0.0781 µM, OCI-P5x cells, with rucaparib 20 µM, 100% = cells with rucaparib alone
[22] = at 0.0781 µM, OCI-P5x cells, without rucaparib
[23] = at 0.313 µM, OCI-C5x cells, with rucaparib 10 µM, 100% = cells with rucaparib alone
[24] = at 0.313 µM, OCI-C5x cells, without rucaparib
[25] = at 0.313 µM, OCI-P5x cells, with rucaparib 20 µM, 100% = cells with rucaparib alone
[26] = at 0.313 µM, OCI-P5x cells, without rucaparib
[27] = at 1.25 µM, OCI-C5x cells, with rucaparib 10 µM, 100% = cells with rucaparib alone
[28] = at 1.25 µM, OCI-C5x cells, without rucaparib
[29] = at 1.25 µM, OCI-P5x cells, with rucaparib 20 µM, 100% = cells with rucaparib alone
[30] = at 1.25 µM, OCI-P5x cells, without rucaparib
[31] = at 5 µM, OCI-C5x cells, with rucaparib 10 µM, 100% = cells with rucaparib alone
[32] = at 5 µM, OCI-C5x cells, without rucaparib
[33] = at 5 µM, OCI-P5x cells, with rucaparib 20 µM, 100% = cells with rucaparib alone
[34] = at 5 µM, OCI-P5x cells, without rucaparib

NAD(+) hydrolase SARM1 (Homo sapiens), sequence (Q6SZW1 whole entry, looked up): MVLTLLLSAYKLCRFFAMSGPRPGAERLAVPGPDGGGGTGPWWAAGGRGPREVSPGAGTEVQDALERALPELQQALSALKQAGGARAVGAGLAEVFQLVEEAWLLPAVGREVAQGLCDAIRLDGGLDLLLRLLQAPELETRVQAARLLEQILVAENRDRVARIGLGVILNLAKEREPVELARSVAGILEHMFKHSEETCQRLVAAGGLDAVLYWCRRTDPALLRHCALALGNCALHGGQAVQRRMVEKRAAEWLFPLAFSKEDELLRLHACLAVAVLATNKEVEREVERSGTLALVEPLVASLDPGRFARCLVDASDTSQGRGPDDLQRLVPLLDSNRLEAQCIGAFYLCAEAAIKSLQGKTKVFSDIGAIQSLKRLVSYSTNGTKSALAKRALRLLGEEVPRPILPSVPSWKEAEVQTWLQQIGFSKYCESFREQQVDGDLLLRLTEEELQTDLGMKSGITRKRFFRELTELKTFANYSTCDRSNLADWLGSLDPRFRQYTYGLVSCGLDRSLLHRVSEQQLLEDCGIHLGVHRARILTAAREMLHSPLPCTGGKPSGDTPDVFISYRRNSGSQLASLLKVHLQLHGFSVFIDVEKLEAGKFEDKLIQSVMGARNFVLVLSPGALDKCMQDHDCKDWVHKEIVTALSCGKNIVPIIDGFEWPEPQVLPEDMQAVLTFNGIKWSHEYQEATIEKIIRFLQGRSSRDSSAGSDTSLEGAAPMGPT

C[C@H](O[C@H]1OCCN(Cc2n[nH]c(=O)[nH]2)[C@H]1c1ccc(F)cc1)c1cc(C(F)(F)F)cc(C(F)(F)F)c1
inactive: viability [1, 3] 106% | viability [1, 4] 113% | viability [1, 5] 100% | viability [1, 6] 105% | viability [1, 7] 111% | viability [1, 8] 113% | viability [1, 9] 109% | viability [1, 10] 105% | viability [1, 11] 122% | viability [1, 12] 123% | viability [1, 13] 110% | viability [1, 14] 114% | viability [1, 15] 108% | viability [1, 16] 114% | viability [1, 17] 115% | viability [1, 18] 112% | viability [1, 19] 117% | viability [1, 20] 125% | viability [1, 21] 117% | viability [1, 22] 117% | viability [1, 23] 116% | viability [1, 24] 130% | viability [1, 25] 112% | viability [1, 26] 119% | viability [1, 27] 120% | viability [1, 28] 144% | viability [1, 29] 117% | viability [1, 30] 113% | viability [1, 32] 147%
active: viability [1, 31] 80.9% | viability [1, 33] 36.6% | viability [1, 34] 97.5%

C[C@]12CCC(=O)C=C1CC[C@@H]1[C@H]2[C@H](O)C[C@@]2(C)[C@H]1CC[C@@]2(O)C(=O)CO
active: viability [1, 9] 98.6% | viability [1, 34] 99.3%
inactive: viability [1, 3] 107% | viability [1, 4] 119% | viability [1, 5] 105% | viability [1, 6] 115% | viability [1, 7] 109% | viability [1, 8] 116% | viability [1, 10] 109% | viability [1, 11] 114% | viability [1, 12] 121% | viability [1, 13] 102% | viability [1, 14] 117% | viability [1, 15] 110% | viability [1, 16] 128% | viability [1, 17] 109% | viability [1, 18] 112% | viability [1, 19] 112% | viability [1, 20] 132% | viability [1, 21] 103% | viability [1, 22] 115% | viability [1, 23] 103% | viability [1, 24] 119% | viability [1, 25] 104% | viability [1, 26] 114% | viability [1, 27] 111% | viability [1, 28] 118% | viability [1, 29] 103% | viability [1, 30] 114% | viability [1, 31] 125% | viability [1, 32] 120% | viability [1, 33] 103%

O=c1[nH]c(=O)n([C@@H]2C[C@H](O)[C@@H](CO)O2)cc1F
active: viability [1, 5] 67.7% | viability [1, 6] 24.9% | viability [1, 9] 65.1% | viability [1, 10] 15.4% | viability [1, 14] 98.1% | viability [1, 15] 98.9% | viability [1, 18] 100% | viability [1, 26] 98.4% | viability [1, 29] 89.4% | viability [1, 30] 85.9% | viability [1, 33] 72.1% | viability [1, 34] 49.4%
inactive: viability [1, 3] 115% | viability [1, 4] 119% | viability [1, 7] 111% | viability [1, 8] 117% | viability [1, 11] 106% | viability [1, 12] 121% | viability [1, 13] 105% | viability [1, 16] 111% | viability [1, 17] 104% | viability [1, 19] 109% | viability [1, 20] 120% | viability [1, 21] 104% | viability [1, 22] 109% | viability [1, 23] 109% | viability [1, 24] 114% | viability [1, 25] 104% | viability [1, 27] 117% | viability [1, 28] 128% | viability [1, 31] 185% | viability [1, 32] 183%

CCC(C)(C)C(=O)O[C@@H]1C[C@@H](C)C=C2C=C[C@H](C)[C@@H](CC[C@@H]3C[C@@H](O)CC(=O)O3)[C@H]21
active: viability [1, 13] 96.9% | viability [1, 15] 95.4% | viability [1, 17] 94.2% | viability [1, 19] 76.6% | viability [1, 20] 70.9% | viability [1, 21] 72.4% | viability [1, 22] 66.6% | viability [1, 23] 36% | viability [1, 24] 32% | viability [1, 25] 13.1% | viability [1, 26] 14.5% | viability [1, 27] 24.2% | viability [1, 28] 27.2% | viability [1, 29] 7.81% | viability [1, 30] 7.43% | viability [1, 31] 8.07% | viability [1, 32] 7.81% | viability [1, 33] 5.14% | viability [1, 34] 3.59%
inactive: viability [1, 3] 109% | viability [1, 4] 119% | viability [1, 5] 102% | viability [1, 6] 113% | viability [1, 7] 108% | viability [1, 8] 113% | viability [1, 9] 110% | viability [1, 10] 115% | viability [1, 11] 112% | viability [1, 12] 110% | viability [1, 14] 110% | viability [1, 16] 112% | viability [1, 18] 101%

O=C(NCc1ccccc1)OCCO
inactive: remaining NAD [2] 10 nM

COC1=C2C[C@H](C)C[C@@H](OC)[C@H](O)[C@H](C)/C=C(\C)[C@H](OC(N)=O)[C@@H](OC)/C=C/C=C(\C)C(=O)NC(=CC1=O)C2=O
inactive: viability [1, 5] 108% | viability [1, 6] 102% | viability [1, 7] 107% | viability [1, 8] 106% | viability [1, 10] 103% | viability [1, 11] 114% | viability [1, 12] 109%
active: viability [1, 3] 97.2% | viability [1, 4] 99.7% | viability [1, 9] 93.1% | viability [1, 13] 14.8% | viability [1, 14] 14.2% | viability [1, 15] 29.6% | viability [1, 16] 12.1% | viability [1, 17] 5.75% | viability [1, 18] 4.97% | viability [1, 19] 16.4% | viability [1, 20] 9.53% | viability [1, 21] 5.79% | viability [1, 22] 4.23% | viability [1, 23] 11.1% | viability [1, 24] 7.02% | viability [1, 25] 5.27% | viability [1, 26] 4.3% | viability [1, 27] 9.96% | viability [1, 28] 7.13% | viability [1, 29] 5.24% | viability [1, 30] 3.95% | viability [1, 31] 6.19% | viability [1, 32] 5.94% | viability [1, 33] 4.11% | viability [1, 34] 3.72%

CC(C)CC(CC(=O)NO)C(=O)N[C@@H](Cc1ccc2ccccc2c1)C(=O)N[C@@H](C)C(=O)NCCN (stereo partly drawn)
inactive: viability [1, 3] 123% | viability [1, 4] 120% | viability [1, 6] 101% | viability [1, 7] 111% | viability [1, 8] 110% | viability [1, 11] 123% | viability [1, 12] 118% | viability [1, 15] 123% | viability [1, 16] 120% | viability [1, 19] 132% | viability [1, 20] 102% | viability [1, 23] 114% | viability [1, 24] 114% | viability [1, 27] 134% | viability [1, 28] 112% | viability [1, 31] 112% | viability [1, 32] 110%
active: viability [1, 5] 90.2% | viability [1, 9] 88.9% | viability [1, 10] 99.8% | viability [1, 13] 92% | viability [1, 14] 94.4% | viability [1, 17] 84.6% | viability [1, 18] 100% | viability [1, 21] 90% | viability [1, 22] 92.6% | viability [1, 25] 91.3% | viability [1, 26] 92.3% | viability [1, 29] 85.1% | viability [1, 30] 86% | viability [1, 33] 78.6% | viability [1, 34] 88.3%

CO[C@H]1C[C@@H]2CC[C@@H](C)[C@@](O)(O2)C(=O)C(=O)N2CCCC[C@H]2C(=O)O[C@H]([C@H](C)C[C@@H]2CC[C@@H](O)[C@H](OC)C2)CC(=O)[C@H](C)/C=C(\C)[C@@H](O)[C@H](OC)C(=O)[C@H](C)C[C@H](C)/C=C/C=C/C=C/1C
active: viability [1, 5] 87.8% | viability [1, 6] 75.2% | viability [1, 7] 99.6% | viability [1, 9] 91.5% | viability [1, 10] 64.8% | viability [1, 11] 94.9% | viability [1, 12] 95.5% | viability [1, 13] 83.5% | viability [1, 14] 62.3% | viability [1, 16] 95.6% | viability [1, 17] 87.8% | viability [1, 18] 62.5% | viability [1, 20] 89.7% | viability [1, 21] 92.1% | viability [1, 22] 60% | viability [1, 24] 97.8% | viability [1, 25] 94.8% | viability [1, 26] 63.9% | viability [1, 28] 99.2% | viability [1, 29] 93.7% | viability [1, 30] 61.2%
inactive: viability [1, 3] 117% | viability [1, 4] 111% | viability [1, 8] 102% | viability [1, 15] 101% | viability [1, 19] 103% | viability [1, 23] 107% | viability [1, 27] 105% | viability [1, 31] 118% | viability [1, 32] 107%
